Results filed as inconclusive are left out. Active and inactive are the calls of the source. The call rests on the fitted dose curve; in most records, active means well fitted inhibition curve with a large enough effect; inconclusive means small, poorly fitted or top-dose-only effect; inactive means flat fitted curve, though single readings scatter.
On the % scale 0 is the no-effect control and ±100 the full control effect.

A short description of one test: Drug repurposing screens with cells derived from glioblastoma tumor samples (AID 1345199). Further: nearly all actives have a fitted effect of over 40% in size. Conditions: GBM patient neurospheres viability, ATP luminescence, 48 h; at 20 µM (top of the series); tumour line C. The procedure, abridged:
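Primary testing used CD133+ neurospheres from four GBM patients, seven concentrations, 48 h exposure and ATP-based viability; confirmation added three slower-growing patient lines.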
Take `Clc1ccc(COC(Cn2ccnc2)c2ccc(Cl)cc2Cl)c(Cl)c1` (centres undefined): the activity, negative = cell killing is -15.2% (inactive).

Consider `CN(C)CCN(Cc1ccc(Cl)cc1)c1ccccn1`, for which the activity, negative = cell killing is -14.6% (inactive).

With `NS(=O)(=O)c1cc(Cl)c(Cl)c(S(N)(=O)=O)c1`, the activity, negative = cell killing was 4.89% (inactive).

With `NCC1CCC(C(=O)O)CC1` (centres undefined), the activity, negative = cell killing is 25.1% (inactive).

Still in this test, the particulars now being: GBM patient neurospheres viability, ATP luminescence, 48 h; at 21.2 µM (top of the series); tumour line B.
Turning to `CN(C)CCN(Cc1ccc(Cl)cc1)c1ccccn1`, the activity, negative = cell killing was -16.9% (inactive).

In the case of `NS(=O)(=O)c1cc(Cl)c(Cl)c(S(N)(=O)=O)c1`, the activity, negative = cell killing is -0.766% (inactive).

As for `NCC1CCC(C(=O)O)CC1` (centres undefined), the activity, negative = cell killing is -5.15% (inactive).

The same test, now with this note: GBM patient neurospheres viability, ATP luminescence, 48 h; at 45.9 µM (top of the series); tumour line B.
Take `O=C(CCCN1CCN(c2ccc(F)cc2)CC1)NC1c2ccccc2CSc2ccccc21` (centres undefined): the activity, negative = cell killing is -21% (inactive).

In the case of `COc1cc2c(cc1OC)CC(=O)N(CCCN(C)C[C@H]1Cc3cc(OC)c(OC)cc31)CC2`, the activity, negative = cell killing is -14.4% (inactive).

Take `O=C(Nc1cccc2c(=O)cc(-c3nn[nH]n3)oc12)c1ccc(OCCCCc2ccccc2)cc1`: the activity, negative = cell killing is 1.64% (inactive).

`CS(=O)(=O)c1ccc(C2=C(c3ccccc3)C(=O)OC2)cc1`: the activity, negative = cell killing is -11.3% (inactive).

Consider `CN1CC(=O)N2C(Cc3c([nH]c4ccccc34)[C@H]2c2ccc3c(c2)OCO3)C1=O` (some centres undefined), for which the activity, negative = cell killing is -5.44% (inactive).

Consider `CC(C)CN(C[C@@H](O)[C@H](Cc1ccccc1)NC(=O)O[C@H]1CO[C@H]2OCC[C@H]21)S(=O)(=O)c1ccc(N)cc1`, for which the activity, negative = cell killing is -11.9% (inactive).

Turning to `CCC(=O)OCC(=O)[C@@]1(OC(=O)CC)[C@@H](C)C[C@@H]2[C@H]3CCC4=CC(=O)C=C[C@]4(C)[C@@]3(F)[C@@H](O)C[C@@]21C`, the activity, negative = cell killing was -4.93% (inactive).

Values taken from PubChem BioAssay (NCATS).
